The target of assay [1] is T1, Tyrosine-protein kinase receptor TYRO3 (Homo sapiens) (UniProt Q06418).
T1 sequence (whole entry): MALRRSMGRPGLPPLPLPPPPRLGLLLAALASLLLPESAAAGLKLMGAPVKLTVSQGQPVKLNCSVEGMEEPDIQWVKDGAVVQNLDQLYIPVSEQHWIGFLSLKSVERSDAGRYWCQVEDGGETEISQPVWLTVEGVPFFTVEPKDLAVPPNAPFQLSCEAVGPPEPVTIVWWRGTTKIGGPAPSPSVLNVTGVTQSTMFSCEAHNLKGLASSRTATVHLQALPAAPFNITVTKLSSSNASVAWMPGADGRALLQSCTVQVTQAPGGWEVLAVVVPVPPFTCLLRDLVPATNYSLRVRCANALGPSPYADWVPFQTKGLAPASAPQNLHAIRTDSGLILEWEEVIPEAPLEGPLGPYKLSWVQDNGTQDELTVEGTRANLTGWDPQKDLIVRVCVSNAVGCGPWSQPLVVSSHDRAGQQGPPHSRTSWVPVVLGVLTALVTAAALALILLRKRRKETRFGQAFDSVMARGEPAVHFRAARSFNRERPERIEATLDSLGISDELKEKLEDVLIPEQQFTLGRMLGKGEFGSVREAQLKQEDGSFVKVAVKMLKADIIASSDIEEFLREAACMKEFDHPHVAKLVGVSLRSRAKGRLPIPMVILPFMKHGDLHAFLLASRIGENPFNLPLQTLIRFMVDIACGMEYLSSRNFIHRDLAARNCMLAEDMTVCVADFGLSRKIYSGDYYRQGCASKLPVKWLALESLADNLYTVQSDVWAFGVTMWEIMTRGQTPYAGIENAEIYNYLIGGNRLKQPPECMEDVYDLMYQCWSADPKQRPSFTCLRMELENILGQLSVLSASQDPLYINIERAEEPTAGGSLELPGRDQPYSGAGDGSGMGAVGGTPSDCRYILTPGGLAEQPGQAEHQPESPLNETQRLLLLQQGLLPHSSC
As to conditions: at 1 µM.

Assay [2] has as its target Tyrosine-protein kinase Yes (Homo sapiens) (UniProt P07947). To be noted: at 0.1 µM.
For assay [3] the target is unchanged. To be noted: at 1 µM.
The target in assay [4] is T2, Tyrosine-protein kinase ZAP-70 (Homo sapiens) (UniProt P43403).
T2 sequence (whole entry): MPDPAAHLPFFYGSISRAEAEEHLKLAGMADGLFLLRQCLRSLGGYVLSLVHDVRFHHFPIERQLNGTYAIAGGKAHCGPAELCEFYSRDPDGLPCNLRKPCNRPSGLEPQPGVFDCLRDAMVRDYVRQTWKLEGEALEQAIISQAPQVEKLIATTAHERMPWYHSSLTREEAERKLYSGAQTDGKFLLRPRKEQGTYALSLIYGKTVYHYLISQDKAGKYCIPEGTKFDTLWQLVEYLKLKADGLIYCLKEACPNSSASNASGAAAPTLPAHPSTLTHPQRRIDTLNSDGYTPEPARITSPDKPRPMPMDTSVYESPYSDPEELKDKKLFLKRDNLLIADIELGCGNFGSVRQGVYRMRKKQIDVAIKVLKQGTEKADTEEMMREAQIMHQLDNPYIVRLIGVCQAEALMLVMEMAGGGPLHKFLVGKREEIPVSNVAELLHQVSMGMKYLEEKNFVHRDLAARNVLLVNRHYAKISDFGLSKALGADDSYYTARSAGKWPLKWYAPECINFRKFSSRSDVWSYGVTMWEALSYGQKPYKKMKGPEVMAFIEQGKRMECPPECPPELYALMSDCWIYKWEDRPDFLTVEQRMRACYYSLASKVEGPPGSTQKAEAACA
To be noted: at 0.1 µM.

Assay [5] has as its target T2, Tyrosine-protein kinase ZAP-70 (Homo sapiens). To be noted: at 1 µM.
Assay [6] has as its target Serine/threonine-protein kinase B-raf (Homo sapiens) (UniProt P15056). To be noted: at 0.1 µM.
The target is the same in assay [7]. As to conditions: at 1 µM.
Assay [8] relates to Serine/threonine-protein kinase B-raf (Homo sapiens), P15056 [V600E]. To be noted: at 0.1 µM.
Chain of Serine/threonine-protein kinase B-raf (Homo sapiens), P15056 [V600E] (P15056 whole entry V600E): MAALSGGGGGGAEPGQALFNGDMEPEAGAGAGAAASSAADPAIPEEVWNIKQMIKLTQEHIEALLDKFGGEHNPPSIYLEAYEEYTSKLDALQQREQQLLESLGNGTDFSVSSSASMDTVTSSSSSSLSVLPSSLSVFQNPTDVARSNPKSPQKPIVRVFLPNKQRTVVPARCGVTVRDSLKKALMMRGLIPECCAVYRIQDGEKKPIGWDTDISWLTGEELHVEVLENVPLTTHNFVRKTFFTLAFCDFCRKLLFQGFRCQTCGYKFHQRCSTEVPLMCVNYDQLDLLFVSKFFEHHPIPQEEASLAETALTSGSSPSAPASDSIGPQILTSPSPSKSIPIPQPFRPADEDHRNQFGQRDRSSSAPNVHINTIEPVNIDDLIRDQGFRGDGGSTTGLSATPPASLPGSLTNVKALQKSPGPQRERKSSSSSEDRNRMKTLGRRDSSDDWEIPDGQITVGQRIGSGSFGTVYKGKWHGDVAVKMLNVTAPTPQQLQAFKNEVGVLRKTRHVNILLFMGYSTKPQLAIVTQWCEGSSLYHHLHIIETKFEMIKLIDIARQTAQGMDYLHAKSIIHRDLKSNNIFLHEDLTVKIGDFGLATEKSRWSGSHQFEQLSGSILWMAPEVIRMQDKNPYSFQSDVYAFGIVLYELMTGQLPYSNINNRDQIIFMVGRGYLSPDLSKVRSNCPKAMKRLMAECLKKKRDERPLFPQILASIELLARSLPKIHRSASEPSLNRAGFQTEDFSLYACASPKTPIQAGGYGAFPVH
For assay [9] the test system is unchanged. To be noted: at 1 µM.
The target in assay [10] is RAF proto-oncogene serine/threonine-protein kinase (Homo sapiens) (UniProt P04049). As to conditions: at 0.1 µM.
Chain of RAF proto-oncogene serine/threonine-protein kinase (Homo sapiens) (P04049 whole entry): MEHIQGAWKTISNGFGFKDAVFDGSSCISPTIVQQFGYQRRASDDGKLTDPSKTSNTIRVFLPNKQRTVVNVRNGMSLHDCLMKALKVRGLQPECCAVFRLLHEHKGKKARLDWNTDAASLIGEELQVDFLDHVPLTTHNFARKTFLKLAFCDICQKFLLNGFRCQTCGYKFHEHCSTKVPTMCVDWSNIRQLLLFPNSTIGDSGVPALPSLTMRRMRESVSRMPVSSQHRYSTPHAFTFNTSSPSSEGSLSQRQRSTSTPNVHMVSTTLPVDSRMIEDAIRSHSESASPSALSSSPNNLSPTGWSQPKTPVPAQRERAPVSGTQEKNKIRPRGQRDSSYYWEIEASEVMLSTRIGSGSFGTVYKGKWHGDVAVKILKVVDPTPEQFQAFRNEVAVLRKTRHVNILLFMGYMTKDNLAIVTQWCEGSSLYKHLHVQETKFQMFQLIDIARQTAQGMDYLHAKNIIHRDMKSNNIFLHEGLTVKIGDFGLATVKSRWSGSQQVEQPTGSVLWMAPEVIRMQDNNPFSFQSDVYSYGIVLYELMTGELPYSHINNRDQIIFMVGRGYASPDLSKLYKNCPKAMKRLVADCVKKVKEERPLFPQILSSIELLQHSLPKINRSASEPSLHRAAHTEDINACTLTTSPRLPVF
The target is the same in assay [11]. To be noted: at 1 µM.
Assay [12] concerns the target T3, Interleukin-1 receptor-associated kinase 4 (Homo sapiens) (UniProt Q9NWZ3).
T3 sequence (whole entry): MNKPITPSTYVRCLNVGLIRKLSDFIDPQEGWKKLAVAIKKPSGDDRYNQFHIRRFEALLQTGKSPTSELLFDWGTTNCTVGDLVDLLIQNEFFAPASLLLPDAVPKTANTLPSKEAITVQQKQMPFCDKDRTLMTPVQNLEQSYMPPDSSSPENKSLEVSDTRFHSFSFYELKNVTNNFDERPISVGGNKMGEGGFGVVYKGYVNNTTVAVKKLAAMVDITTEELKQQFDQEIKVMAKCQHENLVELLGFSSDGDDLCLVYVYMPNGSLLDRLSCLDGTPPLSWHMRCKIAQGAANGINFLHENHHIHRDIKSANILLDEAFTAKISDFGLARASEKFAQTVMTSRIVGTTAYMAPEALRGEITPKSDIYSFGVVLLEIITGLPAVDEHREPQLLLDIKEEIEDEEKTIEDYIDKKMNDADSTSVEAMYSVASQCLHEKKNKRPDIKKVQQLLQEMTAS
As to conditions: at 0.1 µM.

The target in assay [13] is T3, Interleukin-1 receptor-associated kinase 4 (Homo sapiens). To be noted: at 1 µM.
Assay [14] deals with Leucine-rich repeat serine/threonine-protein kinase 2 (Homo sapiens) (UniProt Q5S007). As to conditions: at 0.1 µM.
Chain of Leucine-rich repeat serine/threonine-protein kinase 2 (Homo sapiens) (Q5S007 whole entry): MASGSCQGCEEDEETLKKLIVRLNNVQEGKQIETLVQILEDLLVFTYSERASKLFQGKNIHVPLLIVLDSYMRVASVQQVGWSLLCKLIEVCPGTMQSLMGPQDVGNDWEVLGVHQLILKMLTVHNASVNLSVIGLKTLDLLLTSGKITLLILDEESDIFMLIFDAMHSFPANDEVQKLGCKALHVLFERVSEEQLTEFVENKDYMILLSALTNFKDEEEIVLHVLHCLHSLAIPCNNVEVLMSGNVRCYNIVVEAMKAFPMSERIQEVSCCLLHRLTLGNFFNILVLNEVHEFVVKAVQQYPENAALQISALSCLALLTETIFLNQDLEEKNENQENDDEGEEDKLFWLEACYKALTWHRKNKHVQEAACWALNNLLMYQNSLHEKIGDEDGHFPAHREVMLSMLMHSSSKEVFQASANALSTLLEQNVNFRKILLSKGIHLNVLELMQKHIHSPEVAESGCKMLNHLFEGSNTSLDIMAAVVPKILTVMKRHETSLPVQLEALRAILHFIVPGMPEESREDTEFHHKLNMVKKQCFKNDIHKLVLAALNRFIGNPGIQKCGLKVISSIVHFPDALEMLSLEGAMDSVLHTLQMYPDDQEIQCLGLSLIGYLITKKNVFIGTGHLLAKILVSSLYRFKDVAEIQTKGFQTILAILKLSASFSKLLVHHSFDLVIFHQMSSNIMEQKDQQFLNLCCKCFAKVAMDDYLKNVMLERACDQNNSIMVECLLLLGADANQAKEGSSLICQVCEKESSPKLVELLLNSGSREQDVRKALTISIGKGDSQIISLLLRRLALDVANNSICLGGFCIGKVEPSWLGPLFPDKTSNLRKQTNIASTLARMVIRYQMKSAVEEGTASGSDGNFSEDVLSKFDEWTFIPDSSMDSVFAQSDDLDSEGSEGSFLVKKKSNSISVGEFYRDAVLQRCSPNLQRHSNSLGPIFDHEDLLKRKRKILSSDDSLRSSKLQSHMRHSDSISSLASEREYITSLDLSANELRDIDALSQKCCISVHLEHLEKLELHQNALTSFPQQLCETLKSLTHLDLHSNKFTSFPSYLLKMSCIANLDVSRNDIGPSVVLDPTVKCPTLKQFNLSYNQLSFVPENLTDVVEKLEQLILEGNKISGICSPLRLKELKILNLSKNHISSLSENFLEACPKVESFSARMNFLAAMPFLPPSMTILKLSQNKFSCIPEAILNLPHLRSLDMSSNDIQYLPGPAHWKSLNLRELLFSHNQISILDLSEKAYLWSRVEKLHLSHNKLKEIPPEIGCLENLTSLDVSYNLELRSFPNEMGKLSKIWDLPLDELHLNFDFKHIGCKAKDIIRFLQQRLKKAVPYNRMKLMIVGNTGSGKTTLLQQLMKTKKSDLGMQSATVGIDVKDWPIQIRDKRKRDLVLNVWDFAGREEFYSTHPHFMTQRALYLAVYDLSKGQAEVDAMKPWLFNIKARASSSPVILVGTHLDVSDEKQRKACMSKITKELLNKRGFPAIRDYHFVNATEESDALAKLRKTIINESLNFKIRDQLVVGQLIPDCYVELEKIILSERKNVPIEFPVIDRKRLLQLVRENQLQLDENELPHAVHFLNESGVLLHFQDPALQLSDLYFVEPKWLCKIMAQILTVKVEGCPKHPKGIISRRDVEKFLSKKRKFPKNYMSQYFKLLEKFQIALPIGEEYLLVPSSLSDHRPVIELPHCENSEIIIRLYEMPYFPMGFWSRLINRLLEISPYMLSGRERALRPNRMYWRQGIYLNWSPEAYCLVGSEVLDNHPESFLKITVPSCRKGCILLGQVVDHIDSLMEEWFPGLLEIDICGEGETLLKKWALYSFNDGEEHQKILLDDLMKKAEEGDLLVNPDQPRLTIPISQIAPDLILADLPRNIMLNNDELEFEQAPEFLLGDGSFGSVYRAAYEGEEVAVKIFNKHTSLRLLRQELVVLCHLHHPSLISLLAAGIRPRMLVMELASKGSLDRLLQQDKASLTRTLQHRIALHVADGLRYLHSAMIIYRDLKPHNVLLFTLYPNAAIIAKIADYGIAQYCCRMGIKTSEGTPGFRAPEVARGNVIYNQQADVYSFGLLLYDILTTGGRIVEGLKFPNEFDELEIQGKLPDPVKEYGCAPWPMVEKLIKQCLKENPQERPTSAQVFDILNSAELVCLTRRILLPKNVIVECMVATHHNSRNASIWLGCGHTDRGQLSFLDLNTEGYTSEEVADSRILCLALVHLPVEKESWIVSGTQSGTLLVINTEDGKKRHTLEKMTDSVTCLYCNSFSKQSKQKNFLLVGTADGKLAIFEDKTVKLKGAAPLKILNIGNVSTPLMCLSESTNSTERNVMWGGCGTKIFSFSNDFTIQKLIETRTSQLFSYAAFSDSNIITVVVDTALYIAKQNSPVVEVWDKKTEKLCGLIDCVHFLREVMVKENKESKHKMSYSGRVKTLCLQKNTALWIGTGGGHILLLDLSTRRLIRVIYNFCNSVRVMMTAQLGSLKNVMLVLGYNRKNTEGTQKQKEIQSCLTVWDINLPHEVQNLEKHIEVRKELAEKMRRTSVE
For assay [15] the target is unchanged. As to conditions: at 1 µM.
The test system of assay [16] is Leucine-rich repeat serine/threonine-protein kinase 2 (Homo sapiens), Q5S007 [G2019S]. To be noted: at 0.1 µM.
Chain of Leucine-rich repeat serine/threonine-protein kinase 2 (Homo sapiens), Q5S007 [G2019S] (Q5S007 whole entry G2019S): as the sequence (Q5S007 whole entry) above, with G2019S counted along it
Assay [17] shares this test system. As to conditions: at 1 µM.

The inhibition is the change of the read-out against control, counted positive when it falls.

Chain of Tyrosine-protein kinase Yes (Homo sapiens) (P07947 2-543 limits assumed): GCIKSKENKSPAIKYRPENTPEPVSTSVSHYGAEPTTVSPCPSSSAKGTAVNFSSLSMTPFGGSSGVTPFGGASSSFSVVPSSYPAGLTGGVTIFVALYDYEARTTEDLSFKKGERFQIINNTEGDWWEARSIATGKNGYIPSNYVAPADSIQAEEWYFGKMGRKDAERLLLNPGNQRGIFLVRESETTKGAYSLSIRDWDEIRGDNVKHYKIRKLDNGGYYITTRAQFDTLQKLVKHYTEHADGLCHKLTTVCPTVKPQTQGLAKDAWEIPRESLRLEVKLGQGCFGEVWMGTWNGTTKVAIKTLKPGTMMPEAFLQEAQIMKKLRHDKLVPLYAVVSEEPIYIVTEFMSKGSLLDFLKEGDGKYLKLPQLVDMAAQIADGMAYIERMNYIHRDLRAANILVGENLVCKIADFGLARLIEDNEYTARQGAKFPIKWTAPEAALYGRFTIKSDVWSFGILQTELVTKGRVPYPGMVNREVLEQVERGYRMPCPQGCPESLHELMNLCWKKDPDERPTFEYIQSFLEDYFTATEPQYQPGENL
Chain of Serine/threonine-protein kinase B-raf (Homo sapiens) (P15056 whole entry): as the sequence (P15056 whole entry V600E) above, with E600V counted along it

In the case of `COC(=O)Nc1nc2ccc(Oc3ccc(NC(=O)Nc4cccc(Cl)c4)cc3)cc2[nH]1`, the inhibition in [1] turned out to be 11%; in assay [2], 0.67%; in assay [3], 2.42%; in assay [4], 0.78%; in assay [5] it was 2.42%; in assay [6], 6.07%. In addition, the inhibition in assay [7] is 17.1%; in assay [8], 6.79%; in assay [9], 15.1%; in assay [10], -4.01%; in assay [11], 5.38%; in assay [12] it was -0.12%. For the same compound, the inhibition in assay [13] was found to be 0.32%; in assay [14], 6.71%; in [15], 14.1%; in assay [16], 5%; in assay [17], 6.86%.
As to `Nc1nc(-c2ccc(F)cc2)c(-c2ccc3ncccc3n2)s1`, the inhibition in [1] stood at 2.87%; in assay [2] it was 6.52%; in assay [3], 37.8%; in assay [4] it was 1.91%; in assay [5], 1.99%; in assay [6], 6.57%. Also, the inhibition in assay [7] was 7.72%; in assay [8] it was 6.41%; in [9] it was 7.92%; in assay [10] it was 0.53%; in [11], -6.29%; in assay [12], 3.41%. Moreover, the inhibition turned out to be 2.12% in [13]; 1.84% in assay [14]; 6.21% in [15]; 4.54% in [16]; 10.2% in [17].
Take `O=S(=O)(CCNCc1ccc(-c2ccc3ncnc(Nc4ccc(OCc5cccc(F)c5)c(Cl)c4)c3c2)o1)c1ccccc1`: the inhibition was determined as 3% in assay [1]; 3.79% in [2]; 7.66% in assay [3]; 2.6% in [4]; 1.7% in assay [5]; 8.76% in assay [6]. Moreover, the inhibition in assay [7] amounted to 8.78%; in [8] it was 6.36%; in assay [9], 6.18%; in [10], 1.16%; in [11], 1.37%; in assay [12], 2.14%. For the same compound, the inhibition in assay [13] is 2.63%; in assay [14] it was 4.97%; in assay [15], 4.53%; in assay [16] it was 6.27%; in assay [17], 9.28%.
In the case of `COc1cc(/C=N/Nc2ncnc3[nH]ncc23)ccc1O`, the inhibition turned out to be 26.6% in [1]; 16.4% in assay [2]; 58% in assay [3]; 0.75% in assay [4]; 7.51% in assay [5]; 5.39% in [6]. The inhibition in [7] is 8.88%; in [8], 4.62%; in assay [9] it was 8.2%; in assay [10] it was 4.83%; in assay [11], 6.28%; in assay [12], -2.65%. Further, the inhibition in [13] is 4.43%; in assay [14] it was 5.72%; in assay [15], 17.5%; in assay [16], 10%; in assay [17], 45.2%.
Regarding `FC(F)(F)c1cccc(-c2nn3ncccc3c2-c2ccnc(Nc3ccc4c(c3)OCCO4)n2)c1`, the inhibition in assay [1] came out at 22.9%; in assay [2], 32.1%; in [3], 82.8%; in assay [4] it was 2%; in assay [5], 3.05%; in [6] it was 2.88%. Besides, the inhibition in assay [7] was 6.42%; in assay [8], 1.76%; in [9] it was 7.02%; in assay [10], -1.62%; in [11], -8.65%; in assay [12], 6.37%. Besides, the inhibition in assay [13] turned out to be 0.32%; in assay [14] it was 3.16%; in [15], 5.46%; in [16] it was 2.53%; in assay [17] it was 7.93%.
Take `Fc1cccc(COc2ccc(Nc3ncnc4sc(-c5ccco5)cc34)cc2Cl)c1`: the inhibition in assay [1] is 1.85%; in [2], 1.73%; in [3], 4.21%; in assay [4] it was 0.85%; in [5], 2.41%; in assay [6], 6.56%. The inhibition in assay [7] was 5.32%; in assay [8], 4.59%; in assay [9], 3.4%; in [10] it was -0.33%; in assay [11], 0.89%; in assay [12] it was 0.84%. Also, the inhibition in assay [13] turned out to be 1.26%; in [14], 3.64%; in [15], 6.42%; in [16], 5.67%; in assay [17], 9.11%.
Regarding `CC1=C(C(=O)Nc2cc(Cl)c3[nH]ncc3c2)C(c2ccc(C(F)(F)F)cc2)CC(=O)N1` (centres undefined), the inhibition came out at 5.41% in assay [1]; 6.96% in assay [2]; 27.4% in assay [3]; 3.23% in assay [4]; 3.9% in assay [5]; 9.34% in assay [6]. Further, the inhibition in assay [7] is 35.7%; in [8], 10.2%; in assay [9], 35.6%; in assay [10], 0.78%; in assay [11] it was -5.81%; in assay [12] it was 2.04%. Further, the inhibition in assay [13] was 1.44%; in assay [14] it was 2.62%; in assay [15], 4.9%; in assay [16], 4.35%; in [17], 12.6%.

The values are drawn from ChEMBL document CHEMBL1961873, “Compounds: GSK PKIS; Assays: Nanosyn kinase panel” (2012).
